Test results published in PubChem BioAssay AID1402 (National Center for Advancing Translational Sciences (NCATS), 2008).
Results filed as inconclusive are left out. Activity calls are given as the source filed them. The call rests on the fitted dose curve; in most records, active means well fitted curve in the direction sought with a large enough effect in the signal ratio; inconclusive means small, poorly fitted or top-dose-only effect, or effect the other way, or a change in a side signal; inactive means no such curve, though single readings can be large or run the other way; the % refers to the signal ratio.

Molecular target: Lutropin-choriogonadotropic hormone receptor (Homo sapiens) (UniProt P22888)
Assay: Counterscreen for Agonists of Thyroid Stimulating Hormone Receptor: HTRF Activity in a Luteinizing Hormone Receptor Cell Line
Conditions: HEK293-LHR cells, cAMP HTRF ratio, 30 min; series mostly up to 91.7 µM
Excerpt: NIH Chemical Genomics Center [NCGC] NIH Molecular Libraries Screening Centers Network [MLSCN] MLSCN Grant: 1 X01 MH080680-01 PI Name: Dr. Marvin Gershengorn, NIH NCGC Assay Overview: Confirmation of Thyroid Stimulating Hormone Receptor Agonists TSH is an alpha/beta heterodimeric glycoprotein hormone secreted from the anterior pituitary gland which belongs to the glycoprotein hormone family. The actions of TSH are mediated by a seven-transmembrane receptor, which upon TSH binding couples preferentially to the G-alpha (s) protein (Gs), resulting in activation of adenylate cyclase and increase in cyclic adenosine 3', 5' monophosphate (cAMP). The TSH receptor (THSR) is mainly expressed in thyroid follicular cells and regulates their growth and function. […] In order to confirm specificity of the compounds to the TSHR, a confirmatory assay was conducted on a similar family member, the Luteinizing Hormone (LH) receptor, transfected into a HEK 293 cell line, using an orthogonal detection technology to measure cAMP stimulation: antibody-based Homogeneous Time Resolved Fluorescence (HTRF).
NCGC Assay Protocol Summary: Homogeneous Time Resolved Fluorescence (HTRF) cAMP Assay. […] Plates were measured using the Envision plate reader (PerkinElmer, Boston, MA) with excitation at 330 nm and emissions of 615 nm and 660 nm. […]

Chain of Lutropin-choriogonadotropic hormone receptor (Homo sapiens) (P22888 whole entry, looked up): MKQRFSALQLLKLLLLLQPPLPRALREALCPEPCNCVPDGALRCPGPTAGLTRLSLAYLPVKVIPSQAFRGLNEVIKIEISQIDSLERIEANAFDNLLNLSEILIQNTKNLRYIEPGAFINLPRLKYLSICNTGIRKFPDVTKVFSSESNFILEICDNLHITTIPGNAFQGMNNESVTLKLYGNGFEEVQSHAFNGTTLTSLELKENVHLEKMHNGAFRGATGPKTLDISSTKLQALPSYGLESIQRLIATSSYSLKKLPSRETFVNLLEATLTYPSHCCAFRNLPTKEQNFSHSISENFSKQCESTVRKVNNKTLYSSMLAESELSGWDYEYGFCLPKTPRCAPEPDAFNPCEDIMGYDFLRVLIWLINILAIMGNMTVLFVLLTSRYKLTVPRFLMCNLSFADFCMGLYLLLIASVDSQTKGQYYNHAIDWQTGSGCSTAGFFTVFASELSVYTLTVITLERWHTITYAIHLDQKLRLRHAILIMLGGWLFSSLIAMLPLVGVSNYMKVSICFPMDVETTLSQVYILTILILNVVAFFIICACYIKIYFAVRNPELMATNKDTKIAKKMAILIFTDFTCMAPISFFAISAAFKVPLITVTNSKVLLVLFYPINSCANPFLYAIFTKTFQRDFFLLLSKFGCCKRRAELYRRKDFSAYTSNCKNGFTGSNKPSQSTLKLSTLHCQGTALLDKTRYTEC

SMILES	outcome
CCOC(=O)C1=C(N)Oc2c(c(=O)oc3ccccc23)C12C(=O)N(C)c1ccccc12 (configuration not stated)	inactive
C=CCN1C(=O)C2(C(C(=O)OC)=C(N)Oc3c2c(=O)oc2ccccc32)c2ccccc21 (configuration not stated)	inactive
